Calls of active or inactive are those of the source.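 How the source made its calls, unless noted: active means fluorescence slope after compound addition differing from the mean of all screened samples at 99.7% confidence, in either direction; inactive means the rest.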
Columns and labels:
[1] = inhibitors of TNFa-induced NFkB p65 translocation, primary screen, imaging, HUVEC, MLSMR starter and 10KST1 sets (AID 438;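 active means inhibition above 20% together with a positive visual image hit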;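 further: compound added about 3h40 before a 20 min TNFalpha stimulation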;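 on inhibition: signal is the nuclear over cytoplasmic p65 intensity ratio per well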); conditions: HUVEC TNFa-induced p65 nuclear translocation; cell count: measured here: nuclei count (cytotoxicity indicator), at 2.08 µM; inhibition: at 2 µM, stronger effect = higher value, 0% TNFa-plus-vehicle, 100% no-TNFa wells
[2] = reduction of polyQ htt aggregates in cells – imaging, exon1htt(103Q)mCFP cells, high-content imaging, primary screen (AID 483;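 active means visual image review flags a hit and inhibition of aggregation exceeds 20%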;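 further: compound exposure lasted 3 days before fixation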;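 on nuclei count: percent of the per-plate median nuclei count of sample wells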); conditions: exon1htt(103Q)mCFP cell line, aggregate imaging, at 2 µM; inhibition of aggregation: stronger effect = higher value; nuclei count: measured here: cell count, toxicity
[3] = endothelial E-selectin expression blockers – imaging, HUVEC, immunofluorescence, MLSMR starter and 10KST1 sets, primary screen (AID 487;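 active means visually confirmed hit in the image check and inhibition above 20%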;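 on inhibition: signal is fraction of cell area covered by stained E-selectin grains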;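 on nuclei count: 100% = median nuclei count of all wells on the same plate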); conditions: HUVEC TNFalpha-induced E-selectin immunofluorescence imaging, at 2 µM; inhibition: stronger effect = higher value; nuclei count: measured here: cell number, toxicity
[4] = target: Voltage-gated potassium channel subunit beta-2 (Rattus norvegicus) (UniProt P62483); assay: inhibitors of rat Kvbeta2 reductase activity – biochemical, NADPH fluorescence, primary screen (AID 622;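 active means fluorescence slope higher than the sample average by over 3 SD, cut at about -0.22 in these data, passing the limit was not always enough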;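 further: slope of raw intensity against log time taken from 70 to 1610 s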); conditions: recombinant KvBeta, 4-cyanobenzaldehyde reduction, at 10 µM, stronger effect = higher value
Voltage-gated potassium channel subunit beta-2 (Rattus norvegicus), sequence (P62483 whole entry, looked up): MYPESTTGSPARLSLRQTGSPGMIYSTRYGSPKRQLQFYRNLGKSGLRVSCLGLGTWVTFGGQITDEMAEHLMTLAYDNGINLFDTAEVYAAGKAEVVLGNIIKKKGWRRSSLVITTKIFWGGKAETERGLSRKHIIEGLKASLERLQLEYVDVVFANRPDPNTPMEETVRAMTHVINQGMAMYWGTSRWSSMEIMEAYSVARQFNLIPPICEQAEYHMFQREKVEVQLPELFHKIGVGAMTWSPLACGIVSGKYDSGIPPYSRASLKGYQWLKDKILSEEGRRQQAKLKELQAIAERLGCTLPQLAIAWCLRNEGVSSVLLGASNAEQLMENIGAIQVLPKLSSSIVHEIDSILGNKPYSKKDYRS

[5] = target: Voltage-gated potassium channel subunit beta-2 (Rattus norvegicus) (UniProt P62483); assay: enhancers of rat Kvbeta2 NADPH turnover – biochemical, NADPH fluorescence, primary screen (AID 623;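 active means NADPH fluorescence slope more negative than the mean of all samples by about 3 SD, 99.7% confidence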;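 further: fluorescence intensity change per second fitted from 20 to 320 s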); conditions: Recombinant KvBeta, NADPH fluorescence decrease slope, 10 min; at 10 µM; stronger effect = lower value
[6] = target: Alpha-2C adrenergic receptor (Homo sapiens) (UniProt P18825); assay: compounds altering alpha2C-coupled GIRK flux – cell-based, HEK293 alpha2C/GIRK1/2, thallium flux, primary screen (AID 624); conditions: thallium flux BTC fluorescence, at 10 µM, actives lie on both sides;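 further: slope of fluorescence ratio to pre-addition baseline per second over 15 to 24 s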
Alpha-2C adrenergic receptor (Homo sapiens), sequence (P18825 whole entry, looked up): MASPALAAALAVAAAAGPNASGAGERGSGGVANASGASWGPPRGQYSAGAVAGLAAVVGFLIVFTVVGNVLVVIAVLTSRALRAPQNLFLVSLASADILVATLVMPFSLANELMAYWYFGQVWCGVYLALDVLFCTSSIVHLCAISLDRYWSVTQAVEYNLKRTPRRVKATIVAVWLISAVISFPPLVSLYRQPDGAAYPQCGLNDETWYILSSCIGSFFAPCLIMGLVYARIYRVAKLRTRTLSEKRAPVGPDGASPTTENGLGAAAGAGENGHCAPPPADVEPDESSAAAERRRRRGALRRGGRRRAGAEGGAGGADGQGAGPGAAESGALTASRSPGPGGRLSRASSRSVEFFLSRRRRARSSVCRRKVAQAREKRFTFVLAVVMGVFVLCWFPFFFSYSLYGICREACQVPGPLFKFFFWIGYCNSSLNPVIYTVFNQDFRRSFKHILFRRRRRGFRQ

[7] = blockers of RIG-like receptor reporter activation – cell-based, Sendai virus stimulus, luciferase, 10K MLSCN set, TLR/RLR signaling modifier project, primary screen (AID 602276;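 active means inhibition at or above 50% at 10 µM; inactive means inhibition below 50%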;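 further: firefly luciferase from ISG56 promoter only with Renilla not read in this screen; 0% = Sendai virus plus DMSO and 100% = medium plus DMSO without virus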); conditions: HEK293 RL24 IRF3 luciferase reporter, at 10 µM, stronger effect = higher value
[8] = TLR3 IRF3 reporter activation blockers – cell-based, poly I:C stimulus, luciferase, 10K MLSCN set, primary screen (AID 602277;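 active means inhibition of the reporter signal at or above 50%; inactive means inhibition below 50%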); conditions: HEK293-TLR3 RL24 IRF3 luciferase reporter, at 10 µM, stronger effect = higher value

Row | Compound | cell count [1] | inhibition [1] | inhibition of aggregation [2] | nuclei count [2] | inhibition [3] | nuclei count [3] | fluorescence slope [4] | NADPH fluorescence slope [5] | slope [6] | inhibition [7] | inhibition [8]
1 | COC(=O)c1ccccc1NC(=O)C1CCN(S(=O)(=O)c2cc(C)ccc2OC)CC1 | 607 | 3.6% (inactive) | -20.2% (inactive) | 111% | -76.8% (inactive) | 123% | -0.454 (inactive) | -2.4e-07 (inactive) | 0.00507 (inactive) | 18.9% (inactive) | 28.7% (inactive)
2 | C=CCSc1nc(N)c(C(=O)Nc2ccccc2C)cc1C(N)=O | 775 | 1.4% (inactive) | 15.6% (inactive) | 96.4% | -142% (inactive) | 124% | -0.46 (inactive) | 1.4e-05 (inactive) | 0.00326 (inactive) | -4.85% (inactive) | 24.2% (inactive)
3 | COc1ccc(N2CCN(c3ccc(N)cc3C#N)CC2)cc1 | 744 | -6.6% (inactive) | 28.1% (inactive) | 102% | -65.8% (inactive) | 104% | -0.593 (inactive) | -2.3e-05 (inactive) | 0.00782 (inactive) | 3.39% (inactive) | 21.5% (inactive)
4 | COc1ccc(S(=O)(=O)NCCC(=O)NC2CCCCCCC2)cc1 | 293 | 2.8% (inactive) | 13.6% (inactive) | 95% | -89.3% (inactive) | 97% | -0.4 (inactive) | -8.9e-05 (inactive) | 0.00674 (inactive) | 17.8% (inactive) | 26% (inactive)
5 | CCC1SC2=NC(C)=C(C(=O)OC)C(c3ccc(C)cc3)N2C1=O (centres undefined) | 562 | -11.1% (inactive) | -9.6% (inactive) | 111% | -57.6% (inactive) | 103% | -0.591 (inactive) | -6.5e-05 (inactive) | 0.0061 (inactive) | -10.4% (inactive) | -17.2% (inactive)
6 | CCCC(=O)Nc1cccc(NC(=O)CN2CCN(c3ccccc3OC)CC2)c1 | 693 | -15.2% (inactive) | 17.6% (inactive) | 98.8% | -61.4% (inactive) | 104% | -0.481 (inactive) | -4.6e-05 (inactive) | 0.00587 (inactive) | -1.32% (inactive) | 11.7% (inactive)
7 | CC1(C)OC(=O)C(=CNc2ccccc2F)C(=O)O1 | 604 | -9.5% (inactive) | 29.9% (inactive) | 95.6% | 22.8% (inactive) | 96.8% | -0.606 (inactive) | -1.2e-05 (inactive) | 0.0057 (inactive) | 14.1% (inactive) | 28% (inactive)
8 | O=C(Nc1sc2c(c1C(=O)NCc1ccco1)CCCC2)c1ccc2c(c1)OCO2 | 563 | -10.1% (inactive) | 2.5% (inactive) | 103% | -56% (inactive) | 117% | -0.517 (inactive) | 3.8e-06 (inactive) | 0.00669 (inactive) | -29.8% (inactive) | -179% (inactive)
9 | Cc1cc(C)cc(NC(=O)CSc2nnc(Cc3cccn3C)n2-c2ccc(F)cc2)c1 | 479 | 4% (inactive) | 36.9% (inactive) | 12.9% | 39.4% (inactive) | 96.5% | -0.519 (inactive) | -2e-05 (inactive) | 0.00611 (inactive) | 13.7% (inactive) | 25.8% (inactive)

Source: PubChem BioAssay
